Assay results taken from PubChem BioAssay (NCATS).
Results filed as inconclusive are left out. A number with no mark means an inactive call. Activity calls are given as the source filed them. Calls come from the whole dose curve; as a rule, active = well fitted cell-killing curve with a large enough effect; inconclusive = small, poorly fitted or top-dose-only effect, or effect the other way; inactive = no such curve, though single readings can be large or run the other way.

Test: Quantitative highthroughput screen to assess conditional lethalithy of SEM cells grown in RPMI1640 with dialyzed fetal bovine serum (RPMI+ds) (AID 1963884); note: nearly all actives have a fitted effect of over 35% in size;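 for viability: 100% = DMSO control wells and 0% = empty wells without cells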
Conditions: SEM B-ALL cells, RPMI+dialyzed FBS, CellTiter-Glo viability, 48 h; series mostly up to 45.8 µM; viability: at the top concentration
In short: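 Each medium arm—HPLM with 10% dialyzed FBS, or RPMI1640 with 5 mM glucose and 10% untreated or dialyzed FBS—was screened against an 11-point, 3-fold compound titration for 48 h at 37 °C, with CellTiter-Glo luminescence as endpoint.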
Potency is the fitted concentration of half-maximal effect.

**Q.** For `CCOC1OC(=O)C[C@H]1NC(=O)[C@@H]1CCCN1C(=O)[C@@H](NC(=O)c1ccc(N)c(Cl)c1)C(C)(C)C` (some centres not stated), which “viability” value is on record?
**A.** 90.2%

**Q.** Which Potency does the source give for `Cc1cc(N2CCOCC2)cc2[nH]c(-c3c(NC[C@@H](O)c4cccc(Cl)c4)cc[nH]c3=O)nc12` here?
**A.** 1870 nM (active)

**Q.** For `CNC(=O)c1cccc(-c2ccc3c(N4CCOC[C@H]4C)nc(N4CCOC[C@H]4C)nc3n2)c1`, which Potency is on record?
**A.** 469 nM (active)

**Q.** For `COc1cc(OC)c(C=CS(=O)(=O)Cc2ccc(OC)c(NCC(=O)O)c2)c(OC)c1`, which Potency is on record?
**A.** 118 nM (active)

**Q.** For `Cc1[nH]c(C=C2C(=O)Nc3ccc(S(=O)(=O)N(C)c4cccc(Cl)c4)cc32)c(C)c1C(=O)N1CCN(C)CC1`, which Potency is on record?
**A.** 6620 nM (active)

**Q.** With `CNc1nc(-c2ccc3c(N)n[nH]c3c2)cc(N2C[C@@H](C(=O)NC3CCCCC3)CC[C@@H]2C)n1` as the compound, how does the Potency read?
**A.** 18700 nM (active)

**Q.** Which “viability” value does the source give for `CCNC(=O)CCCC=CC[C@@H]1[C@H](C=CC(O)CCc2ccccc2)[C@@H](O)C[C@@H]1O` (some centres not stated) here?
**A.** 89.6%

**Q.** Which “viability” value does the source give for `CON=C(C(=O)N[C@@H]1C(=O)N2C(C(=O)O)=C(CSC(=O)c3ccco3)CS[C@H]12)c1csc(N)n1` here?
**A.** 107%

**Q.** Which “viability” value does the source give for `COc1cc(C(C)=O)ccc1OCCCN1CCC(c2noc3cc(F)ccc23)CC1` here?
**A.** 74.9%

**Q.** For `CCOC(=O)C1=C[C@]2(CC)CCCN3CCc4c(n1c1ccccc41)[C@@H]32`, which “viability” value is on record?
**A.** 84.4%

**Q.** Which Potency does the source give for `O=C(O)C=Cc1ccc(O)c(O)c1` here?
**A.** 14800 nM (active)

**Q.** Which Potency does the source give for `CC(C)(C)c1[nH]cnc1C=c1[nH]c(=O)c(=Cc2ccccc2)[nH]c1=O` here?
**A.** 6.1 nM (active)

**Q.** For `CC(=O)Nc1sc2c(c1-c1nc3ccccc3s1)CNC2`, which Potency is on record?
**A.** 18700 nM (active)

**Q.** With `CC(=O)ON=C1C(c2c(O)[nH]c3cc(Br)ccc23)=Nc2ccccc21` as the compound, how does the Potency read?
**A.** 935 nM (active)

**Q.** Which Potency does the source give for `CCOc1ccccc1N=Nc1c(C)[nH]n(-c2nc(-c3ccccc3)cs2)c1=O` here?
**A.** 7430 nM (active)

**Q.** With `COC(=O)[C@H](c1ccccc1Cl)N1CCc2sccc2C1` as the compound, how does the “viability” value read?
**A.** 91.4%

**Q.** Which Potency does the source give for `COC(=O)C=CC(=O)OC` here?
**A.** 2640 nM (active)

**Q.** Which “viability” value does the source give for `CN[C@H]1[C@@H](O[C@@H]2[C@H](O[C@@H]3[C@@H](O)[C@@H](O)[C@@H](N=C(N)N)[C@@H](O)[C@@H]3N=C(N)N)O[C@H](C)[C@@]2(O)C=O)O[C@@H](CO)[C@@H](O)[C@H]1O` here?
**A.** 100% [at 15.3 µM]

**Q.** For `CC1(C)C(=O)N(CCN2CCC(C(=O)c3ccc(F)cc3)CC2)c2ccccc21`, which “viability” value is on record?
**A.** 87.3%

**Q.** For `CC(C)OC(=O)[C@H](C)N[P@](=O)(OC[C@H]1O[C@@H](n2ccc(=O)[nH]c2=O)[C@](C)(F)[C@H]1O)Oc1ccccc1`, which Potency is on record?
**A.** 8330 nM (active)

**Q.** With `O=c1[nH]c(=O)n([C@H]2C[C@@H](O)[C@@H](CO)O2)cc1C(F)(F)F` as the compound, how does the Potency read?
**A.** 1870 nM (active)

**Q.** For `CO[C@@H]1[C@@H](O)[C@H](O)[C@@H](n2c3c(Cl)cccc3c3c4c(c5c6cccc(Cl)c6[nH]c5c32)C(=O)NC4=O)O[C@@H]1CO`, which Potency is on record?
**A.** 469 nM (active)

**Q.** Which “viability” value does the source give for `COc1ccc(-c2oc3cc(OC)ccc3c2C(=O)c2ccc(C#N)cc2)cc1` here?
**A.** 98.3%

**Q.** With `CC(C)N(CC[C@H](c1ccccc1)c1cc(CO)ccc1O)C(C)C` as the compound, how does the “viability” value read?
**A.** 96.1%

**Q.** For `COc1ccc2cc3[n+](cc2c1OC)CCc1cc2c(cc1-3)OCO2`, which Potency is on record?
**A.** 18700 nM (active)

**Q.** For `COc1cc2c(cc1OC)[C@@H]1Cc3ccc(OC)c(OC)c3CN1CC2`, which “viability” value is on record?
**A.** 83.5%

**Q.** Which “viability” value does the source give for `COc1cc2nc(N(C)CCCNC(=O)C3CCCO3)nc(N)c2cc1OC` (configuration not stated) here?
**A.** 80.8%
